We go through seven sequences from article PMC8384837, “Expanding the binding specificity for RNA recognition by a PUF domain”.

Test in all cases: yeast three-hybrid, YBZ-1, SC-Leu-His + 0.5 mM 3-AT, 4 days
What all share (conditions): tags: N-Gal4 AD-HA kept; label: inside an RPR1-promoter hybrid RNA with tandem MS2 sites; ssRNA

For one test, the target named is PUM1 PUF domain R1-TWR (Homo sapiens, UniProt Q14671 828-1176, S863T;R864W;Q867R). In short, it runs like this:
(§1)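 The interaction score is the log change in how often each variant appears, from input to selection. Frequencies came from PCR-amplified, Illumina-sequenced repeat regions of Pumilio-1 PUF domain libraries grown in strain YBZ-1 (LexA–MS2 coat fusion, HIS3 reporter) alongside matching RNA elements. Input plates were SC-Leu and selection plates were SC-Leu-His + 0.5 mM 3-AT, each for four days, and the log2 calculation used a pseudocount of 1 where a variant was absent.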

In the next test the target is PUM1 PUF domain R4-EHD (Homo sapiens, UniProt Q14671 828-1176, N971E;Q975D). In short, it runs like this: as §1
The next test concerns the target PUM1 PUF domain R4-SMS (Homo sapiens, UniProt Q14671 828-1176, N971S;H972M;Q975S). In outline:
as §1

For the next test, the target named is PUM1 PUF domain R4-TPQ (Homo sapiens, UniProt Q14671 828-1176, N971T;H972P). In short, it runs like this:
as §1

A further test has as its target PUM1 PUF domain R3-VFG (Homo sapiens, UniProt Q14671 828-1176, C935V;R936F;Q939G). In outline:
as §1

The target in a further test is PUM1 PUF domain R3-CHG (Homo sapiens, UniProt Q14671 828-1176, R936H;Q939G). In outline:
as §1

For the next test, the target named is PUM1 PUF domain R8-KWG (Homo sapiens, UniProt Q14671 828-1176, N1122K;Y1123W;Q1126G). In short, it runs like this:
as §1

The next test deals with PUM1 PUF domain R5-TRK (Homo sapiens, UniProt Q14671 828-1176, C1007T;Q1011K). In outline:
as §1

The target in a further test is PUM1 PUF domain R5-QQG (Homo sapiens, UniProt Q14671 828-1176, C1007Q;R1008Q;Q1011G). In short, it runs like this:
as §1

The next test concerns the target PUM1 PUF domain R5-PRF (Homo sapiens, UniProt Q14671 828-1176, C1007P;Q1011F). In short, it runs like this: as §1
The target in a further test is PUM1 PUF domain R3-RPR (Homo sapiens, UniProt Q14671 828-1176, C935R;R936P;Q939R). In outline:
as §1

In the next test the target is T1, PUM1 PUF domain R6-HWR (Homo sapiens, UniProt Q14671 828-1176, N1043H;Y1044W;Q1047R).
T1 sequence: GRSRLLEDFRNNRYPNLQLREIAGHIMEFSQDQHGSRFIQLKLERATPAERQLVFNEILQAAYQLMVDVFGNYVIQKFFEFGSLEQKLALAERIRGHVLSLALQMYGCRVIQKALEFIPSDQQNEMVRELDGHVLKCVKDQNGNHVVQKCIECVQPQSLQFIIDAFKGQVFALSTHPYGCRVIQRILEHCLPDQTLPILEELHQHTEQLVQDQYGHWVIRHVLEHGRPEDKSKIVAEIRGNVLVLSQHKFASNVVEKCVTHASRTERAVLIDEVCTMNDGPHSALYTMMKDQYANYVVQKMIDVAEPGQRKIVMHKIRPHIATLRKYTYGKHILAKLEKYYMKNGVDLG
In short, it runs like this: as §1

A further test addresses PUM1 PUF domain R8-KWK (Homo sapiens, UniProt Q14671 828-1176, N1122K;Y1123W;Q1126K). In outline:
as §1

In another test the target is PUM1 PUF domain R5-HKK (Homo sapiens, UniProt Q14671 828-1176, C1007H;R1008K;Q1011K). In outline:
as §1

A further test deals with PUM1 PUF domain R8-CYN (Homo sapiens, UniProt Q14671 828-1176, N1122C;Q1126N). In outline:
as §1

Sequence of PUM1 PUF domain R8-CYN (Q14671 828-1176 N1122C/Q1126N): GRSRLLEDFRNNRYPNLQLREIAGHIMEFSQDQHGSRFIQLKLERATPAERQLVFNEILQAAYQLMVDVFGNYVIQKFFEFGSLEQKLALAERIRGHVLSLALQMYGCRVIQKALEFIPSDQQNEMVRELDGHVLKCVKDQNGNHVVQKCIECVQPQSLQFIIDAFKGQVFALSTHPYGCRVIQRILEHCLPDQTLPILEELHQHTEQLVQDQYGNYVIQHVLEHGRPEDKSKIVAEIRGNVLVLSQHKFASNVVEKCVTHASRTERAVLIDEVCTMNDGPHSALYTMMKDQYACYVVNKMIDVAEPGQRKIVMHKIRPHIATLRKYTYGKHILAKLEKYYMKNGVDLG
Sequence of PUM1 PUF domain R5-HKK (Q14671 828-1176 C1007H/R1008K/Q1011K): as the sequence (Q14671 828-1176 N1122C/Q1126N) above, with C180H, R181K, Q184K, C295N, N299Q counted along it

Take “GGCUAGAACUAGUGGAUCCCCCGGCGCCCGGCGGCUCGAGCCCGGGUAAGUGUAAAUUGUCUGCAUGCCGCCGGGCGCCAUGCCUGCAGGUCGACUCUAGAAAACAUG”: in the test with PUM1 PUF domain R1-TWR, the binding signal was 0.55 log2 enrichment (interaction score).
On to “GGCUAGAACUAGUGGAUCCCCCGGCGCCCGGCGGCUCGAGCCCGGGUAAGUGUAUAUAGUCUGCAUGCCGCCGGGCGCCAUGCCUGCAGGUCGACUCUAGAAAACAUG”, for which the binding signal in the test with PUM1 PUF domain R4-EHD was 6.81 log2 enrichment (interaction score); with PUM1 PUF domain R4-SMS, 1.55 log2 enrichment (interaction score); with PUM1 PUF domain R4-TPQ, 4.97 log2 enrichment (interaction score).
Consider “GGCUAGAACUAGUGGAUCCCCCGGCGCCCGGCGGCUCGAGCCCGGGUAAGUGUAAGUAGUCUGCAUGCCGCCGGGCGCCAUGCCUGCAGGUCGACUCUAGAAAACAUG”, for which the binding signal in the test with PUM1 PUF domain R3-VFG is 1.68 log2 enrichment (interaction score); with PUM1 PUF domain R3-CHG, 0.98 log2 enrichment (interaction score).
Take “GGCUAGAACUAGUGGAUCCCCCGGCGCCCGGCGGCUCGAGCCCGGGUAAGUGUAAAUAGUCUGCAUGCCGCCGGGCGCCAUGCCUGCAGGUCGACUCUAGAAAACAUG”: the binding signal with PUM1 PUF domain R8-KWG is 5.91 log2 enrichment (interaction score); with PUM1 PUF domain R5-TRK it was 4.09 log2 enrichment (interaction score); with PUM1 PUF domain R3-VFG it was 3.82 log2 enrichment (interaction score); in the test with PUM1 PUF domain R5-QQG, 0.25 log2 enrichment (interaction score); with PUM1 PUF domain R5-PRF, 3.86 log2 enrichment (interaction score); in the test with PUM1 PUF domain R3-CHG, 2.43 log2 enrichment (interaction score). Also, the binding signal in the test with PUM1 PUF domain R4-EHD was 3.48 log2 enrichment (interaction score); with PUM1 PUF domain R4-SMS it was 2.84 log2 enrichment (interaction score); with PUM1 PUF domain R3-RPR, 1.87 log2 enrichment (interaction score); with PUM1 PUF domain R6-HWR, 7.48 log2 enrichment (interaction score); in the test with PUM1 PUF domain R8-KWK, 5.56 log2 enrichment (interaction score).
As to “GGCUAGAACUAGUGGAUCCCCCGGCGCCCGGCGGCUCGAGCCCGGGUAAGUGUUAAUAGUCUGCAUGCCGCCGGGCGCCAUGCCUGCAGGUCGACUCUAGAAAACAUG”, the figures for the binding signal with PUM1 PUF domain R5-HKK, with PUM1 PUF domain R5-TRK and in the test with PUM1 PUF domain R5-QQG were 2.41 log2 enrichment (interaction score), 4.73 log2 enrichment (interaction score) and 2.7 log2 enrichment (interaction score), respectively.
For “GGCUAGAACUAGUGGAUCCCCCGGCGCCCGGCGGCUCGAGCCCGGGUAAGUGUAGAUAGUCUGCAUGCCGCCGGGCGCCAUGCCUGCAGGUCGACUCUAGAAAACAUG”, the binding signal with PUM1 PUF domain R4-TPQ is 1.66 log2 enrichment (interaction score).
In the case of “GGCUAGAACUAGUGGAUCCCCCGGCGCCCGGCGGCUCGAGCCCGGGUAAGCGUAAAUAGUCUGCAUGCCGCCGGGCGCCAUGCCUGCAGGUCGACUCUAGAAAACAUG”, the results for the binding signal with PUM1 PUF domain R8-KWG, with PUM1 PUF domain R8-CYN and with PUM1 PUF domain R8-KWK were 6.36 log2 enrichment (interaction score), 2.28 log2 enrichment (interaction score) and 6.96 log2 enrichment (interaction score), respectively.
